# Reference: PubChem BioAssay (Tox21)
# Unmarked numbers belong to inactive results. Records with an inconclusive call do not appear. Entries that show only a call come without a potency. Calls of active or inactive are those of the source. Unless noted, the call rests on the fitted dose curve; in most records, active means well fitted curve in the direction sought with a large enough effect in the repeat runs; inconclusive means weak or mixed curves; inactive means no such curve, though single readings can be large; an effect the other way counts as inactive or inconclusive.
# Tests used:
# [1] = qHTS assay to identify small molecule agonists of H2AX - cell viability counter screen (AID 1224847; calls by dose curve; further: nearly all actives have a fitted effect of over 30% in size; further: potency means the concentration at half of the fitted maximal effect)
# In short: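 For this counter screen, overnight-attached CHO-K1 cells received test compounds (15 concentrations, 0.76% DMSO final); 3 hr later at 37C, CellTiter-Glo reagent was added and luminescence recorded after 30 min at room temperature.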
# [2] = qHTS assay to identify small molecule antagonists of the estrogen related receptor (ERR) signaling pathway from Tox21 library (AID 1224848); further: nearly all actives have a fitted effect of over 50% in size; further: potency means the concentration at half of the fitted maximal effect
# In short: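 Quantitative high-throughput format: ERR reporter cells (2,000/well) pre-incubated 6 h, treated 18 h at 37 C with compounds in DMSO alongside positive and negative controls, then read by ONE-Glo luminescence.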
# [3] = qHTS RealTime-Glo MT Cell Viability Assay in HEK293 cells - 32 hour (AID 1224868); further: nearly all actives have a fitted effect of over 50% in size; further: potency means the concentration at half of the fitted maximal effect
# In short: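 Nonlytic real-time viability readout: viable cells convert prosubstrate to NanoLuc substrate, giving luminescence proportional to live cell number. HEK293, 600 cells/well, compound added after 5 h, continuous culture at 37 C.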
# [4] = A CellTox Green Cytotoxicity Assay to monitor cytotoxicity in HEK293 cells - 0 hour (AID 1224869); further: nearly all actives have a fitted effect of over 50% in size
# In short: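 Read-out: fluorescence of a cell-impermeant cyanine dye staining DNA of dead cells, proportional to cytotoxicity. HEK293, 600 cells/well with reagent, compound (23 nL DMSO) added after 5 h; reads at 0, 8, 16, 24, 32, 40 h.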
# [5] = qHTS RealTime-Glo MT Cell Viability Assay in HepG2 cells - 40 hour (AID 1224870); further: nearly all actives have a fitted effect of over 50% in size; further: potency means the concentration at half of the fitted maximal effect
# In short: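 HepG2 cells (600/well) mixed with RealTime-Glo MT reagent, settled 5 h at 37 C/5% CO2 before compound addition. Nonlytic NanoLuc luminescence from viable-cell prosubstrate reduction read repeatedly during 40 h treatment at 37 C.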
# [6] = qHTS assay to identify small molecule agonists of H2AX (AID 1224845; active means well fitted activation curve with a large enough effect in the signal ratio in the repeat runs, not every such curve was filed as active; the % refers to the signal ratio; further: potency means the concentration at half of the fitted maximal effect)
# In short: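 Wild-type CHO-K1 cells, plated overnight, exposed 3hr at 37C to 15 concentrations (0.76% DMSO final). Lysed, then HTRF anti-pH2AX (S139) cryptate and anti-H2AX-d2 antibodies, 24 hr room temperature; 665/620 nm emission read.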
# [7] = qHTS assay to identify small molecule agonists of the hypoxia (HIF-1) signaling pathway (AID 1224846; active means well fitted activation curve with a large enough effect in the signal ratio in the repeat runs, not every such curve was filed as active; the % refers to the signal ratio)
# In short: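 Beta-lactamase FRET read-out (CCF4-AM substrate) from ME-180 cells carrying an HRE-driven bla reporter, after 17 hrs compound exposure at 37C/5% CO2. Cells were seeded at 2,000 per well in 0.5% dialyzed FBS medium and preincubated 5 hrs.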
# [8] = qHTS RealTime-Glo MT Cell Viability Assay in HepG2 cells - 24 hour (AID 1224867); further: nearly all actives have a fitted effect of over 50% in size
# In short: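 Luminescence read-out: viable HepG2 cells reduce a prosubstrate to a NanoLuc substrate, giving a signal proportional to live cell number. Reads taken at 0, 8, 16, 24, 32 and 40 h of compound exposure at 37 C.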
# [9] = qHTS assay to identify small molecule agonists of the estrogen related receptor (ERR) signaling pathway from Tox21 library (AID 1224849; calls by dose curve; further: nearly all actives have a fitted effect of over 15% in size); settings: ERR reporter cell line, ONE-Glo luciferase, 18 h; at 92.4 µM (top of the series) unless noted
# In short: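 Luminescence readout (ONE-Glo, 30 min RT) after 18 h compound exposure at 37 C of NTP-supplied ERR reporter cells; cells were plated 6 h before compound addition by pin tool.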
Compound,Potency [1],Potency [2],Potency [3],Potency [4],Potency [5],Potency [6],outcome [7],Potency [8],"activity change, positive = activation [9]"
CCCCC(=O)Cl,inactive,inactive,inactive,inactive,inactive,–,–,–,–
Oc1c(Cl)cccc1Cl,inactive,–,inactive,inactive,inactive,inactive,inactive,inactive,–
O=C(Cc1ccccc1)OCc1ccccc1,inactive,–,inactive,inactive,inactive,inactive,–,inactive,–
C=CCC1=C(C)[C@@H](OC(=O)[C@@H]2[C@@H](C=C(C)C)C2(C)C)CC1=O,50.5 µM (active),21.7 µM (active),13.8 µM (active),inactive,inactive,56.6 µM (active),–,–,-64.6%
CCOC(=O)N(C)C(=O)CSP(=S)(OCC)OCC,inactive,–,inactive,inactive,inactive,inactive,inactive,inactive,–
C[C@]1(O)CC[C@H]2[C@@H]3CCC4=CC(=O)CC[C@]4(C)[C@@]3(F)[C@@H](O)C[C@@]21C,inactive,–,inactive,inactive,inactive,inactive,inactive,inactive,–
Cc1ncc2n1-c1ccc(Cl)cc1C(c1ccccc1F)=NC2,inactive,inactive,–,inactive,inactive,–,–,inactive,12.1% [at 42.5 µM]
O=C(O)c1ccc2[nH]cc(CCCCN3CC=C(c4ccccc4)CC3)c2c1,inactive,–,inactive,–,inactive,inactive,inactive,inactive,–
Cc1coc2c1CCC(C)C2 (centres undefined),inactive,–,inactive,inactive,inactive,inactive,inactive,inactive,–
O=C(CCN1CC1)OCC(CO)(COC(=O)CCN1CC1)COC(=O)CCN1CC1,inactive,–,inactive,inactive,inactive,–,inactive,inactive,–
O=C(Oc1ccc(Br)cc1)N1CCN2CCC1CC2,inactive,–,inactive,inactive,inactive,inactive,inactive,inactive,–
CC(=O)[C@H]1CC[C@H]2[C@@H]3CC[C@H]4C[C@H](O)CC[C@]4(C)[C@H]3C(=O)C[C@]12C,inactive,–,–,inactive,inactive,inactive,–,inactive,-14.9% [at 42.5 µM]
C(CCOCC1CO1)COCC1CO1 (centres undefined),inactive,–,–,inactive,inactive,–,–,inactive,–
CCOC(=O)C(c1c(O)c2ccccc2oc1=O)c1c(O)c2ccccc2oc1=O,–,–,inactive,inactive,inactive,inactive,–,inactive,–
CNC(=O)Oc1cccc(C(C)C)c1,–,–,inactive,inactive,inactive,–,inactive,inactive,–
C[C@]12CC[C@H]3[C@@H](CCC4=CC(=O)CC[C@@]43C)[C@@H]1CC[C@@H]2C(=O)O,inactive,inactive,inactive,–,inactive,–,–,inactive,-8.07% [at 42.5 µM]
OC(c1ccccc1)(c1ccccc1)C1CCNCC1,inactive,–,inactive,inactive,inactive,inactive,–,inactive,–
CCOP(=S)(OCC)Oc1cc(-c2ccccc2)on1,inactive,–,inactive,inactive,inactive,–,inactive,inactive,–
N#Cc1ccncc1,inactive,inactive,inactive,inactive,inactive,–,inactive,inactive,5.77%
CC(=O)C(Cl)Cl,inactive,inactive,inactive,inactive,inactive,–,inactive,inactive,–
CCCCCCI,inactive,inactive,inactive,inactive,24.6 µM (active),inactive,–,–,–
CCC/C(=N\OCC)C1=C(O)CC(CC(C)SCC)CC1=O (centres undefined),–,–,–,–,inactive,inactive,inactive,–,–
O=C(O)c1cccc(Cl)c1,inactive,–,inactive,inactive,inactive,inactive,inactive,inactive,–
Cc1ccccc1CO[C@@H]1C[C@@]2(C(C)C)CC[C@]1(C)O2,–,–,inactive,inactive,inactive,–,inactive,inactive,–
COc1cc(OC)nc(NC(=O)NS(=O)(=O)c2ncccc2C(=O)N(C)C)n1,inactive,–,inactive,inactive,inactive,inactive,inactive,inactive,–
Nc1cc2c3c(c1)C(c1ccccc1)=N[C@@H](NC(=O)c1cccnc1)C(=O)N3CC2,inactive,–,inactive,inactive,inactive,inactive,inactive,inactive,–
CC(CC(C#N)(c1ccccc1)c1ccccc1)N(C)C (centres undefined),inactive,–,–,–,inactive,–,inactive,–,–
C=C(C)[C@@H]1CC=C(C=O)CC1,inactive,inactive,inactive,inactive,inactive,–,inactive,inactive,-5.19%
CCCCOC(=O)c1ccccc1C(=O)O,inactive,–,inactive,inactive,inactive,inactive,inactive,inactive,–
CC(C)[N+](=O)[O-],inactive,–,inactive,inactive,inactive,inactive,inactive,inactive,–
